According to PubChem BioAssay (Tox21):
Values joined by “and” are separate entries in the source; they are usually repeats but may differ in a detail not shown here. Equal values may be shown once. Records with an inconclusive call do not appear. More than one record can exist for a structure, and the calls need not agree. Active and inactive are the calls of the source. Unless noted, calls follow the shape of the dose curve; as a rule, active = well fitted curve in the direction sought with a large enough effect in the repeat runs; inconclusive = weak or mixed curves; inactive = no such curve, though single readings can be large; an effect the other way counts as inactive or inconclusive.

Key:
[1] = qHTS assay to identify small molecule agonists of the hypoxia (HIF-1) signaling pathway - cell viability counter screen (AID 1224844; calls by dose curve; also: nearly all actives have a fitted effect of over 50% in size)
Summary of the method: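 In this counter screen, HRE-bla ME-180 cell viability after 17 hrs of compound exposure at 37C was read by CellTiter-Glo luminescence, multiplexed with the beta-lactamase reporter measurement.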

[2] = qHTS assay to identify small molecule agonists of H2AX (AID 1224845; active = well fitted activation curve with a large enough effect in the signal ratio in the repeat runs, not every such curve was filed as active; the % refers to the signal ratio)
Summary of the method: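 Wild-type CHO-K1 cells, plated overnight, exposed 3hr at 37C to 15 concentrations (0.76% DMSO final). Lysed, then HTRF anti-pH2AX (S139) cryptate and anti-H2AX-d2 antibodies, 24 hr room temperature; 665/620 nm emission read.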

[3] = qHTS assay to identify small molecule agonists of the hypoxia (HIF-1) signaling pathway (AID 1224846; active = well fitted activation curve with a large enough effect in the signal ratio in the repeat runs, not every such curve was filed as active; the % refers to the signal ratio)
Summary of the method: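 ME-180 HRE-bla reporter cells; compounds in DMSO, 17 h at 37C; read-out beta-lactamase via CCF4-AM FRET.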

[4] = qHTS assay to identify small molecule agonists of H2AX - cell viability counter screen (AID 1224847; calls by dose curve; also: top concentration of the series differs between compounds; nearly all actives have a fitted effect of over 30% in size)
Summary of the method: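 Quantitative HTS viability measurement: CHO-K1 wild-type cells in serum (10% FBS) medium, short 3 hr drug exposure at 37C with 0.76% DMSO, CellTiter-Glo luminescent detection.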

[5] = qHTS assay to identify small molecule antagonists of the estrogen related receptor (ERR) signaling pathway from Tox21 library (AID 1224848); also: nearly all actives have a fitted effect of over 50% in size; also: potency is read from the fitted curve at half-maximal effect
Summary of the method: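 Quantitative high-throughput format: ERR reporter cells (2,000/well) pre-incubated 6 h, treated 18 h at 37 C with compounds in DMSO alongside positive and negative controls, then read by ONE-Glo luminescence.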

[6] = qHTS assay to identify small molecule agonists of the estrogen related receptor (ERR) signaling pathway from Tox21 library (AID 1224849; calls by dose curve; also: nearly all actives have a fitted effect of over 15% in size); conditions: ERR reporter cell line, ONE-Glo luciferase, 18 h
Summary of the method: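 Luciferase activity in ERR pathway reporter cells served as the agonist readout; exposure lasted 18 h at 37 C, with ONE-Glo detection after 30 min at room temperature.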

[7] = qHTS RealTime-Glo MT Cell Viability Assay in HepG2 cells - 24 hour (AID 1224867); also: nearly all actives have a fitted effect of over 50% in size
Summary of the method: (§1)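 Tox21 10K library screened in qHTS format on HepG2 cells carrying RealTime-Glo reagents. Compounds were added after a 5 h preincubation, and the luminescent signal from continuous culture was measured repeatedly during 40 h treatment.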

[8] = qHTS RealTime-Glo MT Cell Viability Assay in HEK293 cells - 32 hour (AID 1224868); also: nearly all actives have a fitted effect of over 50% in size; also: potency is read from the fitted curve at half-maximal effect
Summary of the method: (§2)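 Luminescence generated by NanoLuc from substrate produced by living HEK293 cells served as the viability signal. Each value reflects the reading at its stated time point during continuous 40 h compound exposure at 37 C.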

[9] = A CellTox Green Cytotoxicity Assay to monitor cytotoxicity in HEK293 cells - 0 hour (AID 1224869); also: nearly all actives have a fitted effect of over 50% in size
Summary of the method: (§3)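 Real-time, in one plate: 600 HEK293 cells/well with dead-cell DNA dye, pinned compound after 5 h, 37 C incubation over 40 h; viable cells give no appreciable fluorescence.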

[10] = qHTS RealTime-Glo MT Cell Viability Assay in HepG2 cells - 40 hour (AID 1224870); also: nearly all actives have a fitted effect of over 50% in size
Summary of the method: (§4)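 HepG2 cells (600/well) mixed with RealTime-Glo MT reagent, settled 5 h at 37 C/5% CO2 before compound addition. Nonlytic NanoLuc luminescence from viable-cell prosubstrate reduction read repeatedly during 40 h treatment at 37 C.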

[11] = A CellTox Green Cytotoxicity Assay to monitor cytotoxicity in HEK293 cells - 40 hour (AID 1224871); also: nearly all actives have a fitted effect of over 45% in size
Summary of the method: as §3

[12] = qHTS RealTime-Glo MT Cell Viability Assay in HepG2 cells - 8 hour (AID 1224873); also: nearly all actives have a fitted effect of over 55% in size
Summary of the method: as §4

[13] = qHTS RealTime-Glo MT Cell Viability Assay in HEK293 cells - 40 hour (AID 1224874); conditions: RealTime-Glo luminescence; max response: stronger effect = lower value; also: nearly all actives have a fitted effect of over 50% in size
Summary of the method: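 Kinetic, non-lysing viability readout. Seed HEK293 (600/well) with reagent, incubate 5 h at 37 C/5% CO2, pin 23 nL compound in DMSO, incubate at 37 C, read luminescence at 0, 8, 16, 24, 32, 40 h.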

[14] = A CellTox Green Cytotoxicity Assay to monitor cytotoxicity in HEK293 cells - 24 hour (AID 1224875); also: nearly all actives have a fitted effect of over 45% in size
Summary of the method: as §3

[15] = A CellTox Green Cytotoxicity Assay to monitor cytotoxicity in HepG2 cells - 16 hour (AID 1224876); also: nearly all actives have a fitted effect of over 45% in size
Summary of the method: (§5)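 Cytotoxicity was tracked as dead-cell DNA fluorescence in HepG2 cells treated with test compounds at 37 C; each time-point value comes from one kinetic series spanning 0, 8, 16, 24, 32 and 40 h.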

[16] = qHTS RealTime-Glo MT Cell Viability Assay in HepG2 cells - 32 hour (AID 1224877); also: nearly all actives have a fitted effect of over 55% in size
Summary of the method: as §1

[17] = A CellTox Green Cytotoxicity Assay to monitor cytotoxicity in HepG2 cells - 24 hour (AID 1224878); also: nearly all actives have a fitted effect of over 45% in size; also: potency is read from the fitted curve at half-maximal effect
Summary of the method: as §5

[18] = A CellTox Green Cytotoxicity Assay to monitor cytotoxicity in HepG2 cells - 40 hour (AID 1224879); also: nearly all actives have a fitted effect of over 40% in size; also: potency is read from the fitted curve at half-maximal effect
Summary of the method: as §5

[19] = qHTS RealTime-Glo MT Cell Viability Assay in HEK293 cells - 16 hour (AID 1224872)
Summary of the method: as §2

[20] = biological target: Thyrotropin receptor (Homo sapiens) (UniProt P16473); test: qHTS assay to identify small molecule agonists of the thyroid stimulating hormone receptor (TSHR) signaling pathway (AID 1224843; calls by dose curve; also: nearly all actives have a fitted effect of over 45% in size)
Thyrotropin receptor (Homo sapiens), sequence (P16473 whole entry, looked up): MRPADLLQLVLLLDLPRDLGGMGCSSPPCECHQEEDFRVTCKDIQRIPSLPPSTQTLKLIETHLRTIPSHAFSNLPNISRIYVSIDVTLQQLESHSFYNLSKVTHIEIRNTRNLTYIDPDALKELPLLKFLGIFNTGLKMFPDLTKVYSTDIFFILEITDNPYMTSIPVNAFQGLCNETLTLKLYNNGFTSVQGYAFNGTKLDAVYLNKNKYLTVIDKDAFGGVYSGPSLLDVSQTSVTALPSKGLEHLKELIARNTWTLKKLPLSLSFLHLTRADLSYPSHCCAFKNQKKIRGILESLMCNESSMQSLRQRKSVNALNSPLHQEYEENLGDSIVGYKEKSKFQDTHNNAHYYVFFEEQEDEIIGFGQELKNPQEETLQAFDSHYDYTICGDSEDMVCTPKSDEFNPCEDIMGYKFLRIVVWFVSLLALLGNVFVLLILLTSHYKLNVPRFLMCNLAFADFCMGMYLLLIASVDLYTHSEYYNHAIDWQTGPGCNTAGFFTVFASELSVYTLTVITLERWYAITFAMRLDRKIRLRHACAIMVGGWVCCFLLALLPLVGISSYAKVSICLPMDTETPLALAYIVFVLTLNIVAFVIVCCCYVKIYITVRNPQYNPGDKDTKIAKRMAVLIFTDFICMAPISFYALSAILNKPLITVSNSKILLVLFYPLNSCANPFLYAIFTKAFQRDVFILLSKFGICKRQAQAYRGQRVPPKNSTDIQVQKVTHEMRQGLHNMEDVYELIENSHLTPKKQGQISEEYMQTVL
Summary of the method: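 Agonist-mode screen: TSHR HEK293 cells received test chemicals for half an hour at room temperature, then HTRF cAMP detection reagents for one hour prior to fluorescence measurement. Each chemical ran as a 15-concentration series, triplicated.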
% is scaled to controls: 0 for no effect and ±100 for the full control effect.

Cc1cccc(C(=O)O)c1
inactive: Potency [1] | outcome [2] | Potency [3] | Potency [4] | Potency [5] | activity change, positive = activation ([6]; at 92.4 µM (top of the series)) 0.909% and 9.04% | Potency [7] | Potency [8] | Potency [9] | Potency [10] | Potency [11] | Potency [12] | max response [13] 0.572% and -3.52% | Potency [14] | Potency [15] | Potency [16] | Potency [17] | Potency [18]

CC(=O)CC/C=C(\C)CCC=C(C)C
inactive: Potency [1] | outcome [2] | Potency [3] | Potency [4] | Potency [7] | Potency [8] | Potency [9] | Potency [10] | Potency [11] | Potency [19] | Potency [12] | max response [13] 1.02% and 0.97% | Potency [14] | Potency [15] | Potency [16] | Potency [17] | Potency [18]

CN(C)c1nc(N(C)C)nc(N(C)C)n1
inactive: Potency [20] | Potency [1] | Potency [4] | Potency [7] | Potency [8] | Potency [9] | Potency [10] | Potency [11] | Potency [12] | max response [13] -18.5% and -1.64% | Potency [14] | Potency [15] | Potency [16] | Potency [17] | Potency [18]

CCOC(=O)C(C#N)=C(c1ccccc1)c1ccccc1
inactive: Potency [1] | outcome [2] | Potency [3] | Potency [4] | activity change, positive = activation ([6]; at 42.5 µM (top of the series)) -21.7% | activity change, positive = activation ([6]; at 92.4 µM (top of the series)) -34.2% | Potency [7] | Potency [8] | Potency [9] | Potency [10] | Potency [11] | Potency [12] | max response [13] -18.4% and -13.3% | Potency [14] | Potency [15] | Potency [16] | Potency [17] | Potency [18]
active: Potency [5] 48.6 µM

NC=O
inactive: Potency [1] | outcome [2] | Potency [3] | Potency [4] | Potency [5] | activity change, positive = activation ([6]; at 92.4 µM (top of the series)) 6.78% and -1.46% | Potency [7] | Potency [8] | Potency [9] | Potency [10] | Potency [11] | Potency [19] | Potency [12] | max response [13] -1.02% and -20.4% | Potency [14] | Potency [15] | Potency [16] | Potency [17] | Potency [18]

COC(=O)Nc1nc2ccc(S(=O)c3ccccc3)cc2[nH]1 (stereo unspecified)
inactive and 10.7 µM (active): Potency [17]
inactive: Potency [1] | outcome [2] | Potency [3] | Potency [4] | Potency [5] | activity change, positive = activation ([6]; at 92.4 µM (top of the series)) -9.11% | Potency [7] | Potency [9] | Potency [10] | Potency [11] | Potency [12] | Potency [14] | Potency [15] | Potency [16]
active: activity change, positive = activation ([6]; at 42.5 µM (top of the series)) 3.15% | Potency [8] 9.76 µM and 952 nM | Potency [18] 0.848 µM
